High-throughput results (PubChem)
Most compounds without a hit are left out; they make up all but 5.1% or so of the library.
ANO1 block = mouse TMEM16A channel inhibition, primary screen; Q8BHY3; HEK293 TMEM16A/YFP iodide influx fluorescence, ionomycin; normalized B-score (activity score, 25-100; higher = stronger inhibition) at 10 µM; 1.2% of 310,000 active;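 active = ratio plate-corrected score three or more library SD toward inhibition, starting fluorescence score within five deviations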;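 note: score derived from kinetic fluorescence span divided by baseline fluorescence per well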
CRFBP-R2 block = CRF-BP/CRF-R2 complex antagonism; inhibition, % at 11.8 µM; HEK293 CRF-R2/CRF-BP, CRF-induced calcium fluorescence; 0.59% of 350,000 active; AID 588475;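 active = inhibition of the ligand-induced calcium signal above about 50% at the single tested concentration, limit read from the data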
GRIN3A LBD mod = NR3A (human) ligand-binding domain modulation; NR3A LBD differential scanning fluorimetry, Tm shift; 0% = protein alone, 100% = glycine-bound protein; Tm shift relative to glycine control, % at 25 µM; 2.5% of 340,000 active;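 active = melting temperature shift of at least 10% of the positive control shift, at one fixed dose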
CRFR2-BP ag = agonists of human CRF-binding protein/CRF-R2 receptor complex; activation, % at 13.2 µM; 0.46% of 350,000 active; HEK293 CRF-R2/CRF-BP, calcium dye fluorescence (FLIPR); percent of saturating CRF peptide response;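 active = activation of at least 50%, plus an integration ratio under a set limit after plate pattern correction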;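 note: plate controls were neutral control wells without compound for no effect and CRF at EC100 for full effect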
MPTP inh = inhibitors of mitochondrial permeability transition pore; 1.4% of 360,000 active; isolated mouse mitochondria, Ca2+ swelling absorbance, 30 min; AID 602449; inhibition, % at 10 µM;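 active = inhibition of 50% or more, scaled per plate between neutral and stimulator controls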;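 note: 0% = DMSO wells given calcium and 100% = 1 mM EGTA wells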
TMEM16A act = mouse TMEM16A channel activation, primary screen | B-score at 10 µM | 0.3% of 340,000 active | HEK293 TMEM16A/YFP-H148Q/I152L, iodide quench fluorescence; stronger effect = lower value | Q8BHY3;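 active = fluorescence-ratio B-score plate-corrected deviation score at least 3 library SD below zero, with starting fluorescence score within 5 deviations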;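 note: channel opened by trigger with iodide after compound preincubation; score built on the fluorescence ratio of max minus min over baseline; more negative score means more quench and so TMEM16A activation or potentiation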
Rh123 counter = mitochondrial membrane potential, counter-screen; shares compounds with MPTP inh; isolated mitochondria, Rhodamine 123 fluorescence; inhibition, % at 10 µM; 78% of 5,000 active; AID 624504; in the data active = inhibition above about 22%;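 note: 0% = DMSO vehicle and 100% = positive control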
MPTP swell DR = MPTP inhibition, dose response swelling confirmation; shares compounds with MPTP inh; IC50, µM; 58% of 780 active; isolated mitochondria swelling, absorbance; AID 651561; in the data active = IC50 below about 20 µM
MPTP cs DR = MPTP inhibitor counter-screen activity, dose response | IC50, µM | shares compounds with MPTP inh | isolated mitochondria counterscreen, fluorescence read-out | 49% of 780 active; in the data active = IC50 below about 80 µM
* hit, by the source's call; i = inactive; · = no result given.

SMILES	ANO1 block	CRFBP-R2 block	GRIN3A LBD mod	CRFR2-BP ag	MPTP inh	TMEM16A act	Rh123 counter	others
CC1=NC(Nc2nc(C)c3ccccc3n2)=NC(C)(C)C1	i	-2	0	0	50*	i	45*
CSc1ccc(S(=O)(=O)Nc2ccc3c4c(cccc24)CC3)cc1	i	-13	-2	2	61*	i	73*
CN(Cc1cc(Cl)cc(Cl)c1O)Cc1c(O)ccc2ccccc12	·	-30	10	5	89*	i	85*
COc1cc(/C=C2\SC(c3ccc(C)cc3)=NC2=O)cc(OC)c1O	i	-11	-17	0	14	i	·
CCOC(=O)c1c(C)c(C)n2c1NC(=O)C2	·	·	·	·	1	·	·
COc1ccc(NC(=O)CSc2nc(C(C)C)nc3c2c(=O)n(C)c(=O)n3C)c(OC)c1	i	9	0	-3	-1	i	·
CCc1nc(SCCO)c2oc3ccccc3c2n1	i	4	3	0	0	i	·
Cc1cccc(Nc2nc(-c3c(C)nc4ccccn34)cs2)c1	i	-2	-7	2	86*	i	76*
COCCn1ccc2c(OCC(=O)Nc3ccccc3OC)cccc2c1=O	i	-2	0	-4	0	i	·
CN(Cc1ccc(Cl)cc1Cl)C(=O)CNC(=O)c1ccc2c(c1)OCO2	i	-6	0	-4	0	i	·
Cc1ccc2c(CC(=O)Nc3ccc4nc(N5CCOCC5)sc4c3)coc2c1	·	6	·	-2	1	·	·
O=C(C1CC1)N1CCc2cc(S(=O)(=O)NCCC3=CCCCC3)ccc21	i	-33	-15	4	62*	i	46*
CCc1nc(SCc2nc3ccccc3[nH]2)c2oc3ccccc3c2n1	25*	5	-4	0	69*	i	82*
COC(=O)C1CC(c2ccccc2)N(c2ccccc2)O1 (stereo unspecified)	·	37	·	-3	0	·	·
Cc1cccc(C)c1NC(=O)C(c1ccnc2ccccc12)n1c(=O)c(-c2ccccc2)nc2ccccc21 (stereo unspecified)	·	·	·	·	2	·	·
CCC(C)Sc1cc(C(F)(F)F)c(C(=O)Nc2ccc(Cl)cc2)cn1 (stereo unspecified)	i	-28	-10	14	75*	i	87*
O=C(NCc1ccc(Cl)cc1)C1=Cc2cc(Cl)ccc2OC1	i	3	1	4	78*	i	89*
CCC(=O)N1CCc2cc(S(=O)(=O)Nc3ccc4c(c3)OCCO4)ccc21	i	9	-1	-1	81*	i	58*
CCOC(=O)c1ccc(NC(=O)Oc2cc(C)c(Cl)cc2C(C)C)cc1	i	-4	15*	1	64*	i	69*
O=C1c2ccc(-c3ccc4c(c3)C(=O)N(CCCO)C4=O)cc2C(=O)N1CCCO	i	0	1	-2	4	i	·
CCOC(=O)c1c(CNCCN(CC)CC)n(C)c2cc(Br)c(OC)cc12	i	2	-1	-1	74*	i	-14	MPTP swell DR=i;MPTP cs DR=>80
COc1ccc(NC(=O)c2cnn(-c3ccccc3)c2C)c(OC)c1	i	-16	-3	0	2	i	·
Cc1nc2cc(Cl)c(Cl)cc2nc1C	i	-6	-3	-2	2	i	·
Cc1cccc(NC(=O)C2CCN(C(=O)c3ccc(Cl)cc3)CC2)n1	i	1	-2	6	-1	i	·
O=C(N/N=C/c1cc([N+](=O)[O-])ccc1N1CCCCCC1)c1ccccn1	i	-7	-1	0	4	i	·
